Drawing on PMC5540273 (PLoS ONE, 2017), this text covers Kd for 19 compounds.

SMILES strings stand for the structures.

In one experiment the test system is T1, PIK4CB.
T1 construct: gene PI4KB

The test system of the next experiment is T2, PKAC-beta.
T2 construct: gene PRKACB
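Note: kd values determined as follow-up on hits from a single-replicate KINOMEscan panel screen.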

As a reminder, the Kd is the concentration at which binding is half-saturated. Lower therefore signals a tighter complex. On to `Cc1c(Cn2c(C)c(C)n3c(=O)cc(N4CCOCC4)nc23)cccc1C(F)(F)F` [GSK2328680], for which the figures for the Kd in the experiment on PIK3CD and in the experiment on PLK2 were 0.62 µM and greater than 10 µM, respectively. Compound `Fc1ccc(-c2nc3n(c2-c2ccncc2)CCS3)cc1` [GI98581] displayed an equilibrium dissociation constant (Kd) in the experiment on PIK3CG greater than 10 µM. In the experiment with PIK3CG, `COc1cccc(NC(=O)Nc2ccc(C)c(-c3ccc(C(=O)Nc4ccncc4)cc3)c2)c1` [GSK1398474] gave a Kd greater than 10 µM. `Cc1c(Cn2c3ccccc3n3c(=O)cc(N4CCOCC4)nc23)cccc1C(F)(F)F` [GSK2306394]: the dissociation constant (Kd) in the experiment with PIK4CB and in the experiment on PKN1 was greater than 10 µM in each case. Regarding `NS(=O)(=O)c1cccc(N/C=C2\C(=O)Nc3ccc(S(=O)(=O)Cc4c(Cl)cccc4Cl)cc32)c1` [GSK398099], binding in the experiment on PIK4CB was characterised by a dissociation constant (Kd) of 1.2 µM.

For `CCc1ccc(-c2ccc3c(c2)-c2n[nH]cc2S(=O)(=O)N3C)cc1`, in the experiment with PIKFYVE, the Kd is greater than 10 µM. Take `CN1c2ccc(-c3ccc(C(N)=O)cc3)cc2-c2[nH]ncc2S1(=O)=O`: the values for the equilibrium dissociation constant (Kd) with PIP5K1C and in the experiment on PRKD2 were 6.4 µM and greater than 10 µM, respectively.

On to `CS(=O)(=O)Cc1ccc(Nc2nccc(-c3c(-c4cccc(NC(=O)C5CCCCC5)c4)nn4ncccc34)n2)cc1` [GSK350559], for which, in the experiment on PIP5K1C, the Kd is greater than 10 µM. In turn, `O=C1NC(=O)C(c2ccc(Cl)cc2)=C1Nc1cccc(Cl)c1` [SB-317651] showed a dissociation constant (Kd) in the experiment on PKAC-beta greater than 10 µM. Turning to `CC[C@@H]1CO[C@H](C(=O)Nc2ccccc2)CN1c1cc(-c2ccc3c(N)n[nH]c3c2)nc(NC)n1` [GSK2376236], the figures for the Kd with PKN1 and with PRKX were greater than 10 µM and 0.13 µM, respectively. Consider `CNC(=O)c1ccc(C)c(-n2c(C)cc(OCc3ccc(F)cc3F)c(Br)c2=O)c1`, for which the Kd with PRKCI was greater than 10 µM.

For the compound `O=C(Nc1n[nH]c2cc(-c3ccsc3)ccc12)C1CC1` [SB-732932], the equilibrium dissociation constant (Kd) in the experiment with PRKD1 was greater than 10 µM. With `CNc1nc(-c2ccc3c(N)n[nH]c3c2)cc(N2C[C@@H](C(=O)Nc3ccccc3)CC[C@H]2C)n1` [GSK2298859], the dissociation constant (Kd) with PRKX was determined as 0.065 µM.

For the compound `Cc1ccc(NC(=O)Nc2ccc(Cl)c(C(F)(F)F)c2)cc1-c1ccc(C(=O)Nc2ccncc2)cc1` [GSK1398470], in the experiment on RAF1, binding was characterised by a dissociation constant (Kd) of 0.34 µM. Same read-out and setting: for `Cc1ccc(NC(=O)Nc2ccc(Cl)cc2)cc1-c1ccc(C(=O)Nc2ccncc2)cc1` [GSK1398472] the value was 0.35 µM. In the experiment on RET, `Fc1ccc(-c2nn3cccc(F)c3c2-c2ccncc2)cc1` [GW475620] returned a Kd greater than 10 µM. In the case of `CNCc1ccc2nc(NC(=O)c3ccc(C(C)(C)C)cc3)cn2c1`, in the experiment on RIOK2, the Kd is greater than 10 µM. On to `CC(C)c1cc(-c2ccc3c(N)n[nH]c3c2)nc(N)n1` [GSK2250882], for which, in the experiment with RIOK3, binding was put at a Kd of 0.44 µM. In the case of `Nc1cccc(-c2ccc3c(N)n[nH]c3c2)n1` [GSK2192730], in the experiment with RIOK3, the equilibrium dissociation constant (Kd) was found to be 0.49 µM.
